Inconclusive results are not listed. Activity calls are given as the source filed them. Unless noted, calls come from the whole dose curve; as a rule, active = well fitted curve in the direction sought with a large enough effect; inconclusive = small, poorly fitted or top-dose-only effect, or another doubt; inactive = no such curve, though single readings can be large; an effect the other way counts as inactive or inconclusive.
Legend:
[1] = P-glycoprotein substrates identified in KB-8-5-11 adenocarcinoma cell line, qHTS therapeutic library screen (AID 1346987); note: series mostly up to about 44 µM; nearly all actives have a fitted effect of over 65% in size
Method in brief: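 Compounds are pinned in dose-response onto KB-8-5-11 cells (500 cells/well, colchicine-free medium) and left 72 h at 37 degree C. CellTiter-Glo luminescence then yields AC50 values.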

[2] = NS1 protein of Zika virus - qHTS assay to identify small molecule inhibitors in human HEK 293 cells (AID 1347053); note: series mostly up to about 46 µM; nearly all actives have a fitted effect of over 55% in size
Method in brief: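 Read-out is a two-antibody TR-FRET for ZIKV NS1, normalized between uninfected cells and infected cells. Compound added 1 h before MR766 infection at MOI 0.5; human HEK 293 cells incubated 24 h, 37 C.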

[3] = qHTS for Inhibitors of the Functional Ribonucleoprotein Complex (vRNP) of Lassa (LASV) Arenavirus: LASV Primary Screen - GLuc reporter signal (AID 1347082; calls by dose curve; tested in HEK293 reporter line; note: series mostly up to about 57 µM; nearly all actives have a fitted effect of over 60% in size)
[4] = qHTS for Inhibitors of the Functional Ribonucleoprotein Complex (vRNP) of Lassa (LASV) Arenavirus: Viability assay - alamar blue signal for LASV Primary Screen (AID 1347083; calls by dose curve; tested in HEK293 reporter line; note: series mostly up to about 57 µM; nearly all actives have a fitted effect of over 80% in size)
[5] = qHTS for Inhibitors of the Functional Ribonucleoprotein Complex (vRNP) of Lymphocytic Choriomeningitis Arenaviruses (LCMV): Viability assay - alamar blue signal for LCMV Primary Screen (AID 1347085; calls by dose curve; tested in HEK293 reporter line; note: series mostly up to about 57 µM; nearly all actives have a fitted effect of over 80% in size)
[6] = target: Nucleoprotein (Lymphocytic choriomeningitis virus (strain Armstrong)) (UniProt P09992); experiment: qHTS for Inhibitors of the Functional Ribonucleoprotein Complex (vRNP) of Lymphocytic Choriomeningitis Arenaviruses (LCMV): LCMV Primary Screen - GLuc reporter signal (AID 1347086; calls by dose curve; note: series mostly up to about 57 µM; nearly all actives have a fitted effect of over 70% in size)
Sequence of Nucleoprotein (Lymphocytic choriomeningitis virus (strain Armstrong)) (P09992 whole entry, looked up): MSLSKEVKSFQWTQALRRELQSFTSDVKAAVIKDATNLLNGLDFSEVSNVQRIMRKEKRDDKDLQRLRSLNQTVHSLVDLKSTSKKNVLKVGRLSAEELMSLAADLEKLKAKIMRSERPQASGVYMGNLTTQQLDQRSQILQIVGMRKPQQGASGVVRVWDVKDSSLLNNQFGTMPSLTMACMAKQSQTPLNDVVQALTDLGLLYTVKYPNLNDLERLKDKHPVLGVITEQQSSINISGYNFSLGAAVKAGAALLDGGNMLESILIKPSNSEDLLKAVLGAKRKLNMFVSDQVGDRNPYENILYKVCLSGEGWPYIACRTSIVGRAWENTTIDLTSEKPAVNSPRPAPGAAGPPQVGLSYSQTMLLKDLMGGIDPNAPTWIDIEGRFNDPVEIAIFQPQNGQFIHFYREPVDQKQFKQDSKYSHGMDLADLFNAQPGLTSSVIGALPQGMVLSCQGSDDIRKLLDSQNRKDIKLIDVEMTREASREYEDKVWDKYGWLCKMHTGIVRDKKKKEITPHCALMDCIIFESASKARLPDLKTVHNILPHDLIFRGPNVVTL

[7] = qHTS of pediatric cancer cell lines to identify multiple opportunities for drug repurposing: Primary screen for TC32 cells (AID 1347089); note: nearly all actives have a fitted effect of over 60% in size
Method in brief: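 Luminescent ATP read-out (CellTiter-Glo) of metabolically active TC32 cells after 48 h exposure. Concentration-response curves came from 11-point (MIPE, 0.78 nM–46 µM) or 8-point (NPC, 0.59 nM–46 µM) primary titrations; follow-up used 11 points.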

[8] = qHTS of pediatric cancer cell lines to identify multiple opportunities for drug repurposing: Primary screen for DAOY cells (AID 1347090); note: series mostly up to about 46 µM; nearly all actives have a fitted effect of over 55% in size
Method in brief: (§1)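 Viability measured as metabolically active cells via CellTiter-Glo luminescence following 48 hours of compound exposure, 11-point dilutions in confirmatory testing. 500-1,000 cells/well plated 5 hours before dosing; controls were DMSO and 2.3 µM bortezomib.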

[9] = qHTS of pediatric cancer cell lines to identify multiple opportunities for drug repurposing: Primary screen for SJ-GBM2 cells (AID 1347091)
Method in brief: as §1

[10] = qHTS of pediatric cancer cell lines to identify multiple opportunities for drug repurposing: Primary screen for A673 cells (AID 1347092); note: nearly all actives have a fitted effect of over 45% in size
Method in brief: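 Cell viability of A673 measured by CellTiter-Glo ATP luminescence after 48 hours compound exposure. Dilution series spanned 0.78 nM to 46 µM (MIPE, 11-point) or 0.59 nM to 46 µM (NPC, 8-point); bortezomib 2.3 uM positive control.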

[11] = qHTS of pediatric cancer cell lines to identify multiple opportunities for drug repurposing: Primary screen for SK-N-MC cells (AID 1347093); note: series mostly up to about 46 µM
Method in brief: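 Metabolically active cells were quantified by ATP-dependent luminescence (CellTiter-Glo, 15 min at room temperature) following 48 h treatment. Cells had been plated at 500-1,000 per well and settled for 5 h beforehand.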

[12] = qHTS of pediatric cancer cell lines to identify multiple opportunities for drug repurposing: Primary screen for BT-37 cells (AID 1347094); note: series mostly up to about 57 µM
Method in brief: (§2)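 CRCs from 8- or 11-point titrations (lowest final 0.59 nM NPC, 0.78 nM MIPE). Cell viability: CellTiter-Glo after 48 h incubation, 15 min room-temperature development, luminescence imaging.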

[13] = qHTS of pediatric cancer cell lines to identify multiple opportunities for drug repurposing: Primary screen for NB-EBc1 cells (AID 1347095)
Method in brief: as §2

[14] = Natriuretic polypeptide receptor (hNpr1) antagonism - Pilot counterscreen GloSensor control cell line (AID 1347045; calls by dose curve; note: series mostly up to about 38 µM)
Method in brief: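 Control counterscreen: luciferase cGMP-biosensor HEK293 cells (no Npr1) received compound for 30 min at room temperature after GloSensor substrate loading. Luminescence was measured before and 20 min after soluble guanylyl cyclase activation by 50 uM nitroprusside.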

[15] = target: Atrial natriuretic peptide receptor 1 (Homo sapiens) (UniProt P16066); experiment: Natriuretic polypeptide receptor (hNpr1) antagonism - Pilot screen (AID 1347049; calls by dose curve;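 note: agonist-evoked cGMP luminescence read 20 min after hNppA addition; series mostly up to about 58 µM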)
Sequence of Atrial natriuretic peptide receptor 1 (Homo sapiens) (P16066 whole entry, looked up): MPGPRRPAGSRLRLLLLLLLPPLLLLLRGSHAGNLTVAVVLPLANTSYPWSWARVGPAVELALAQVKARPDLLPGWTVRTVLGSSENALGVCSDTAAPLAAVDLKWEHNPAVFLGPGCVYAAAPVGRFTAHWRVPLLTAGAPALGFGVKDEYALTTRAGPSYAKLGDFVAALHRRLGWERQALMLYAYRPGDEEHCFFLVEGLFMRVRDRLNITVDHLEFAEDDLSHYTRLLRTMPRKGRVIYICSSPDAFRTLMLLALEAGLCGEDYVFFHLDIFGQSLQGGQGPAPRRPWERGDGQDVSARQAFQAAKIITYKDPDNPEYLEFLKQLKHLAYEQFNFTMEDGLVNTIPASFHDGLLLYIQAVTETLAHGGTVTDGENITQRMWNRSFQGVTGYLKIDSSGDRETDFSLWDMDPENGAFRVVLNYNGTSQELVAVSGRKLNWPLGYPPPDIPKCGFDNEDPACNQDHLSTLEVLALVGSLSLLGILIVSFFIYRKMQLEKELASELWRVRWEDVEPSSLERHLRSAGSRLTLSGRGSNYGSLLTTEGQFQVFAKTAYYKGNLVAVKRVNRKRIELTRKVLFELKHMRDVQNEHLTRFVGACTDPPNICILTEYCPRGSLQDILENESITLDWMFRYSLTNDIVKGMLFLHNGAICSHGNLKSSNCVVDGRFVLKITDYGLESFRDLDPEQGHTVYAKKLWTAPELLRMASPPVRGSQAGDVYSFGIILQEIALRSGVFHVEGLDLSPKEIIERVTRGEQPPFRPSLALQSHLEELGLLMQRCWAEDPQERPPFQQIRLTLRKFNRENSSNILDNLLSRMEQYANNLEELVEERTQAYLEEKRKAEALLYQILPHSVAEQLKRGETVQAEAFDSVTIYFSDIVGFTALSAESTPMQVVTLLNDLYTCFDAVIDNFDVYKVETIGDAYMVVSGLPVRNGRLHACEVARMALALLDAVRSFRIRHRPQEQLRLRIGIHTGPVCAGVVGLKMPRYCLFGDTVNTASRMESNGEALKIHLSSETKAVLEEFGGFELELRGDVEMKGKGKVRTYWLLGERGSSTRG
Method in brief: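 cGMP-sensor HEK293/hNpr1 cells, 1500/well, plated overnight at 37C. 2% GloSensor reagent, 2 h RT. Compound (23 nL pin transfer) 30 min RT, baseline luminescence pre-read. 0.1 nM hNppA, 20 min RT, post-read.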

[16] = target: Atrial natriuretic peptide receptor 2 (Homo sapiens) (UniProt P20594); experiment: Natriuretic polypeptide receptor (hNpr2) antagonism - Pilot subtype selectivity assay (AID 1347050; calls by dose curve)
Sequence of Atrial natriuretic peptide receptor 2 (Homo sapiens) (P20594 whole entry, looked up): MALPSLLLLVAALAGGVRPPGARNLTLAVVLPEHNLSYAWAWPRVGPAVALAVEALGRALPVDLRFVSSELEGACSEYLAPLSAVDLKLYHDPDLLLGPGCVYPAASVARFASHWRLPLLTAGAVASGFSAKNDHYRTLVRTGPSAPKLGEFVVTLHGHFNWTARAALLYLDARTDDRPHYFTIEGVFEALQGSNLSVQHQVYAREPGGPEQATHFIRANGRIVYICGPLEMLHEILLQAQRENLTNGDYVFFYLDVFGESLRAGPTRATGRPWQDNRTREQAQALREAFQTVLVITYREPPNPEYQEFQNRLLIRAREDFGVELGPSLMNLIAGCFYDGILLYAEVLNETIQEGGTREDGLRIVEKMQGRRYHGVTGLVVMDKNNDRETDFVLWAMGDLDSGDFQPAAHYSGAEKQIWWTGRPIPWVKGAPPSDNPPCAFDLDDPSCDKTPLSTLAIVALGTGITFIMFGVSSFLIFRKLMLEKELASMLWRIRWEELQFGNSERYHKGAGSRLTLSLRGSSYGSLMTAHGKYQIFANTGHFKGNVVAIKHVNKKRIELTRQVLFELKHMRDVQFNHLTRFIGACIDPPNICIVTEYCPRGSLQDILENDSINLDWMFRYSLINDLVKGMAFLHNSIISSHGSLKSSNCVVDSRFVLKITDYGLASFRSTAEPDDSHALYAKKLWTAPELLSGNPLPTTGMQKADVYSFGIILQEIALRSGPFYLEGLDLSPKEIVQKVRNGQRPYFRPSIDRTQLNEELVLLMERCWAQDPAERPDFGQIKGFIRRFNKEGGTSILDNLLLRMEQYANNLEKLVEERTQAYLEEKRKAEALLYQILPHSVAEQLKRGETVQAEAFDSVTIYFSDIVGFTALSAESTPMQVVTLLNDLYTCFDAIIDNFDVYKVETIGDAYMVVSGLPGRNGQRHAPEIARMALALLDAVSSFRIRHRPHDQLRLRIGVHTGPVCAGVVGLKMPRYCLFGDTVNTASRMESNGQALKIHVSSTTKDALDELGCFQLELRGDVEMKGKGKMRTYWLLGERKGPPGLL
Method in brief: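 Luminescence from a genetically encoded cGMP luciferase biosensor in hNpr2-expressing HEK293 cells is read before and 20 min after adding 1 nM hNppC. Test compounds, in interplate 1:5 titrations, are added 30-50 min ahead of the agonist.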

[17] = target: T1, Tyrosine-protein phosphatase non-receptor type substrate 1 (Homo sapiens) + Leukocyte surface antigen CD47 (Homo sapiens) (UniProt P78324+Q08722); experiment: CD47-SIRPalpha protein protein interaction - LANCE assay qHTS validation (AID 1347057; active = well fitted curve in the direction sought with a large enough effect in the signal ratio, with a control signal flat, not every such curve was filed as active; the % refers to the signal ratio; note: series mostly up to about 38 µM)
T1 sequence (P78324 whole entry, looked up, the tested form may be a part): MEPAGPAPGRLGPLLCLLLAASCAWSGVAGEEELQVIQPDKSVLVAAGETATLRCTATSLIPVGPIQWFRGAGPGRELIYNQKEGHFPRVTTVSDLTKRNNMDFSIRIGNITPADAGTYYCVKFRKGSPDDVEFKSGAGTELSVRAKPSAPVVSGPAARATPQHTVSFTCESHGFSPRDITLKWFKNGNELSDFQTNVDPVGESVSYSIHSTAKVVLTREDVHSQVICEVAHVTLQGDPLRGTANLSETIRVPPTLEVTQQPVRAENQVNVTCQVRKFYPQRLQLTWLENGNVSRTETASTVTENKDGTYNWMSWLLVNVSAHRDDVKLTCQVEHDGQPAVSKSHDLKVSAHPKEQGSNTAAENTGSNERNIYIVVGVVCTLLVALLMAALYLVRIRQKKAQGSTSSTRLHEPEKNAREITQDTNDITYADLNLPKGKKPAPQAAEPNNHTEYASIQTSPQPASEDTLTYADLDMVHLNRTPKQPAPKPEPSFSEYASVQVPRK
T1 sequence (Q08722 whole entry, looked up, the tested form may be a part): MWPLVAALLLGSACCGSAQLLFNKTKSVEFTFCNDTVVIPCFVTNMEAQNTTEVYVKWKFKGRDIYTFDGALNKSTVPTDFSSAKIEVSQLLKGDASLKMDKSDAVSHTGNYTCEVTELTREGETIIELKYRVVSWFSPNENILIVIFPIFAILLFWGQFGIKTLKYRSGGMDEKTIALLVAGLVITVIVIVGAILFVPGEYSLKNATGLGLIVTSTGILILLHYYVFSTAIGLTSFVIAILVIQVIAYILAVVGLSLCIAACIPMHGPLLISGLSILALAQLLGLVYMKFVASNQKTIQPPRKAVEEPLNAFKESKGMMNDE
Method in brief: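 Inhibition of soluble CD47/SIRPalpha ectodomain association by titrated compounds, measured as 665/615 nm time-resolved FRET ratio after sequential 30 min room-temperature incubations.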

[18] = target: T1, Tyrosine-protein phosphatase non-receptor type substrate 1 (Homo sapiens) + Leukocyte surface antigen CD47 (Homo sapiens); experiment: CD47-SIRPalpha protein protein interaction - Alpha assay qHTS validation (AID 1347059);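 note: bead proximity luminescence from CD47 binding SIRPalpha after compound preincubation with SIRPalpha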
Method in brief: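 SIRPalpha-biotin 25 nM + cpd, 30 min RT, dark; add CD47-His 12.5 nM, 30 min; add Ni-NTA/SAV beads 10 ug/mL, 30 min; AlphaScreen. Buffer PBS pH 7.4 + 0.05% IGEPAL CA-630. Non-biotinylated SIRPalpha as control inhibitor.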

[19] = target: Parathyroid hormone/parathyroid hormone-related peptide receptor (Homo sapiens) (UniProt Q03431); experiment: qHTS for PTHR1 Agonists: Optimization Screen against the NCGC LOPAC library (AID 1347079);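 note: GloSensor cAMP luminescence in HEK-293 GP2 cells expressing human PTHR1 with IBMX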
Sequence of Parathyroid hormone/parathyroid hormone-related peptide receptor (Homo sapiens) (Q03431 whole entry, looked up): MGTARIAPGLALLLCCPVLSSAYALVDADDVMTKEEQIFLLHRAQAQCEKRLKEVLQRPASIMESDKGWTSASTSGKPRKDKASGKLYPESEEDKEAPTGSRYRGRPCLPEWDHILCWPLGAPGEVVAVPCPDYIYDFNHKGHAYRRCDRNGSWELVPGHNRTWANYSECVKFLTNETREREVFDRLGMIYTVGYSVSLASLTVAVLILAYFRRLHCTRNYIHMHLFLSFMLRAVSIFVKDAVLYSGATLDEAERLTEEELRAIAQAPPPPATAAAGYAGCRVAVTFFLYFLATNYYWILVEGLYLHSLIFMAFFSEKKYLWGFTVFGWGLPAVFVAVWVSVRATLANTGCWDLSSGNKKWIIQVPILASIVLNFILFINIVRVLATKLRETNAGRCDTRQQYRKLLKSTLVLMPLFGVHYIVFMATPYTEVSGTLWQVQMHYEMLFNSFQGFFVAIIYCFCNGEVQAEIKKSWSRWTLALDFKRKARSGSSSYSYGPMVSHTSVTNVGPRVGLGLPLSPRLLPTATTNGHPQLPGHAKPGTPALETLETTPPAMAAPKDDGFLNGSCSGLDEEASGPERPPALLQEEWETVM
Method in brief: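 HEK-293 GP2 cells, PTHR1 + GloSensor cAMP; 3000 cells/well, o/n. Luciferin + IBMX 0.5mM each (stock), 1 hr 37C. Cpd titration, 1 hr 37C. Lum after 15 min RT. Ctrl M-PTH(1-15) top 10uM.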

[20] = qHTS of pediatric cancer cell lines to identify multiple opportunities for drug repurposing: Primary screen for U-2 OS cells (AID 1347096); note: nearly all actives have a fitted effect of over 50% in size
Method in brief: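 Viability after 48 h compound treatment at 37C, 500-1,000 cells/well, read as ATP luminescence with CellTiter-Glo. Primary screens used 11-point (MIPE, 0.78 nM-46 µM) or 8-point (NPC, 0.59 nM-46 µM) final concentrations; follow-up screens used 11-point dilutions.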

Measured: Potency

C[N+]1(CCF)[C@@H]2CC[C@H]1CC(OC(=O)C(O)(c1ccccc1)c1ccccc1)C2 (stereo partly specified)
inactive: [1] | [2] | [3] | [4] | [5] | [6] | [7] | [8] | [9] | [10] | [11] | [12] | [13]

NC(=O)c1cc([N+](=O)[O-])cc([N+](=O)[O-])c1
inactive: [1] | [2] | [3] | [4] | [5] | [6] | [7] | [8] | [9] | [10] | [11] | [12] | [13]

COc1ccc2c3c1O[C@H]1[C@H](O)CC[C@H]4[C@@H](C2)N(C)CC[C@@]341
inactive: [1] | [2] | [3] | [4] | [5] | [6] | [7] | [8] | [9] | [10] | [11] | [12] | [13]

NCCc1ccc(O)cc1
inactive: [1] | [14] | [15] | [16] | [2] | [17] | [18] | [19] | [3] | [4] | [5] | [6] | [7] | [8] | [9] | [10] | [11] | [12] | [13] | [20]

COc1ccc2c(c1OC)C(=O)O[C@H]2[C@@H]1c2cc3c(cc2CCN1C)OCO3
inactive: [1] | [14] | [15] | [16] | [2] | [17] | [18] | [19] | [3] | [4] | [5] | [6] | [7] | [8] | [9] | [10] | [11] | [12] | [13] | [20]

COC(=O)C(Cl)C(=O)OC
inactive: [1] | [2] | [3] | [4] | [5] | [6] | [7] | [8] | [9] | [10] | [11] | [12] | [13] | [20]

C[C@H]1[C@@H]2Cc3ccc(O)cc3[C@@]1(C)CCN2C
inactive: [1] | [2] | [3] | [4] | [5] | [6] | [7] | [8] | [9] | [10] | [12] | [20]

CNC(C)(C)Cc1ccccc1
inactive: [1] | [2] | [3] | [4] | [5] | [6] | [7] | [8] | [10] | [11] | [12] | [13] | [20]

CCN(CC)CCc1c[nH]c2ccccc12
inactive: [1] | [2] | [3] | [4] | [5] | [6] | [7] | [8] | [9] | [10] | [11] | [12] | [20]

— PubChem BioAssay (NCATS)
